Structures are written as SMILES. The panel holds about 83,000 compounds, 20% with a hit somewhere; the sample as a whole holds those more often.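 Testing used 96-well plates and a 48-hour single-concentration exposure. Example: -40 means 40% of the starting cells died.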 Values without a mark were called inactive. Activity calls are given as the source filed them. How the source made its calls: active means growth percent below 10; inactive means the rest.

The test system of this experiment is MDA-MB-468 breast. The experiment in a line: NCI-60 one-dose screen, 48 h (100 = growth as untreated, 0 = no growth, -100 = all killed). Particulars: 10 µM unless noted.
Consider `Cc1nc2sccn2c1-c1csc(Nc2cccc(Cl)c2C)n1`, for which the growth was -13% (active). Regarding `NS(=O)(=O)c1ccc(CCN2C(=O)C3C(C2=O)C2(Cl)C(Cl)=C(Cl)C3(Cl)C2(Cl)Cl)cc1` (stereo unspecified), the growth was 109%. Take `CN(C)C(=S)N(C)C`: the growth was 114%. For the compound `COc1ccc2cc1Oc1ccc(cc1)C[C@H]1c3c(cc4c(c3Oc3cc5c(cc3OC)CCN(C)[C@@H]5C2)OCO4)CCN1C`, the growth is 7.08% (active). Turning to `CN1C2CCC1/C(=C\c1ccc(Cl)cc1)C(=O)/C2=C/c1ccc(Cl)cc1`, the growth is 59.1%. With `S=C(SSC(=S)N1CCOCC1)N1CCOCC1`, the growth was 106%.

The values above are taken from PubChem BioAssay (NCI).
